Compound activity deposited in PubChem by National Center for Advancing Translational Sciences (NCATS).
Rows were chosen to be rich in hits. Some 4.7% of all compounds tested hit in one or more screens of this group.
D1 antagonist = human D1 dopamine receptor antagonism; HEK293 TREx D1 cells, calcium flux, dopamine EC80; hits give low values; activity change, negative = inhibition, % at 10 µM; AID 504652; actives 3.2% (n = 360,000); P21728; in the data active = activity change below about -30%
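Allosteric or orthosteric antagonism assessed as attenuation of the calcium response to EC80 dopamine, added 180 s after compound, in induced HEK293 Trex D1 cells loaded with no-wash calcium dye.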
TRHR PAM = TRH receptor (human) allosteric enhancement; actives 0.66% (n = 360,000); enhancement, % at 2 µM; TRHR cells, fluo-8 calcium fluorescence, EC20 TRH enhancement; P34981; AID 493056; in the data active = enhancement above about 30%
Target sequence (P34981 whole entry, looked up): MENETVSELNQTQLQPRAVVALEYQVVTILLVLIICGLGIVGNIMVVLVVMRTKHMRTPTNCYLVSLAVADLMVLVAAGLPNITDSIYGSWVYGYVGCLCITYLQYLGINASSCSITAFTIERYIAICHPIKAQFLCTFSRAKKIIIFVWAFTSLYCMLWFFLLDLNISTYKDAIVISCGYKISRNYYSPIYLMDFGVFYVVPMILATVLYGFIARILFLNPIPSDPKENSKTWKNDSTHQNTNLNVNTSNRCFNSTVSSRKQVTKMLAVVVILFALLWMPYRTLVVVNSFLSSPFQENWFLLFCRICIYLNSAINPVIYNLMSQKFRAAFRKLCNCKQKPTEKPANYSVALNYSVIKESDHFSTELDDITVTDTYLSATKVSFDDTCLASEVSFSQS
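TRHR-expressing cells loaded with fluo-8 calcium dye were read kinetically (ex 480/em 530) during compound addition, then stimulated with an EC20 of TRH (10 nM final). Enhancement of the Gq-mediated intracellular calcium response was scored.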
D1 agonist = activates the human D1 dopamine receptor; HEK293 T-REx D1 cells, calcium flux, agonist mode; activation, % at 2 µM; actives 1% (n = 360,000); AID 504660
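Inducible HEK293 T-REx D1 cells, force-coupled to calcium signalling, were plated at 4000 cells/well with tetracycline and held overnight at 30 C. After no-wash calcium dye loading, compound-evoked calcium rise over 180 s flagged agonists.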
TRHR agonist = agonists of human TRH receptor. P34981. TRHR cells, calcium flux fluo-8, FDSS agonist mode. activation, % at 2 µM. actives 0.18% (n = 360,000)
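In this calcium-flux screen, cells bearing human TRHR are dye-loaded with fluo-8, baselined for 10 cycles, then exposed to library compounds; positive kinetic calcium responses during the agonist phase mark hits, with TRH as control.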
D1 PAM = human D1 dopamine receptor positive modulation. P21728. HEK293 TREx D1 cells, calcium flux, dopamine EC20 potentiation. potentiation, % at 10 µM. actives 0.036% (n = 360,000); in the data active = potentiation above about 30%
A number is an active result; – = inactive; · = no result shown. Rule as the data show it, unless noted: active = activation above about 30%; inactive = the rest.

SMILES	D1 antagonist	TRHR PAM	D1 agonist	TRHR agonist	D1 PAM
O=[N+]([O-])c1ccc(N/N=C/c2sc(N3CCOCC3)nc2-c2ccccc2)c(S(=O)(=O)Nc2ccccc2Cl)c1	-34	–	79	–	–
COC(=O)C1=C(C)N(Cc2ccccc2)C(=S)N[C@H]1c1ccccc1	–	–	–	–	–
COc1ccc(-c2nnn(CC(=O)N(CCCN3CCOCC3)C(C(=O)NC3CCCC3)c3ccco3)n2)cc1 (stereo not drawn)	-32	–	–	–	–
Cc1ccnc(NC(c2ccccc2F)c2ccc3cccnc3c2O)c1 (stereo not drawn)	–	–	–	–	–
COc1ccc(CCNC(=O)CCCCn2c(=O)c3ccccc3n(Cc3ccc(Cl)cc3)c2=O)cc1OC	-53	–	–	–	–
CCOC(=O)c1[nH]c2ccccc2c1NC(=O)c1ccc(OC(C)C)cc1	–	–	–	–	–
Cc1ccc(C2=NN(S(=O)(=O)c3ccccc3)C(c3ccco3)C2)cc1 (stereo not drawn)	–	–	–	–	–
Cc1ccc2sc(N(CCCN(C)C)C(=O)CCS(=O)(=O)c3ccccc3)nc2c1C	–	–	64	–	–
CS(=O)(=O)c1ccc2nc(NC(=O)Nc3ccc(Cl)c(Cl)c3)sc2c1	–	–	–	–	–
CC(=O)Nc1ccc(S(=O)(=O)N2CCC(c3ccncc3)CC2)cc1	-37	–	–	–	–
CCCCNC(=S)NC(=O)c1ccccc1Br	-33	–	–	–	–
CCOC(=O)N1CCC(NC(=O)c2cnn(-c3ccc(C)cc3)c2C2CCN(C(=O)OC(C)(C)C)CC2)CC1	–	–	–	–	–
Cc1nc(=O)c(-c2ccccc2)c(C)n1CCCO	–	–	–	–	–
Cc1cc(O)c(C(c2cccc(F)c2)N2CCN(c3ccccc3)CC2)c(=O)n1Cc1ccco1 (stereo not drawn)	–	–	–	–	–
O=C(Nc1c(-c2ccccc2)nc2ccccn12)c1ccccc1	–	–	–	–	–
CCC(C)NC(=O)Cn1nc(C(F)(F)F)c2c1CCCC2 (stereo not drawn)	-38	–	–	–	–
CCOc1ccccc1N(CC)C(=O)c1cc2c(=O)[nH]c3ccc(C)cc3c2s1	–	–	–	–	–
O=C(COc1ccc(Br)cc1)NCCN1CCCC1	–	30	–	–	–
CCS(=O)(=O)N1CCCC(C(=O)NCCOC)C1 (stereo not drawn)	–	–	–	–	–
Cc1nc(-c2ccccc2)sc1-c1ccc(SCC(=O)Nc2ccc(F)cc2F)nn1	–	–	–	–	–
Cc1cc(C)nc(SCC(=O)c2ccc(O)c(O)c2)n1	–	–	–	–	–
Cc1cccc(NC(=O)c2ccc(CNS(=O)(=O)c3ccc4c(c3)C(C)(C)C(=O)N4C)cc2)c1	–	–	–	–	–
COc1ccc([N+](=O)[O-])cc1NC(=O)Nc1ccc(OC)c(OC)c1	·	–	–	–	–
CN(c1ccc(C(=O)Nc2cccnc2)cc1)S(=O)(=O)c1ccccc1	–	–	–	–	–
Cc1cc(OCC(=O)OCC(=O)NC2CCCCC2C)ccc1Cl (stereo not drawn)	-32	–	–	–	–
SMILES	D1 antagonist	TRHR PAM	D1 agonist	TRHR agonist	D1 PAM
Cc1nonc1OCCN1CCN(c2ccc([N+](=O)[O-])cc2)CC1	-40	–	–	–	–
COc1ccc(OC)c(S(=O)(=O)N2CCN(S(=O)(=O)c3ccc4c(c3)OCCO4)CC2)c1	–	–	–	–	–
O=c1c(S(=O)(=O)c2ccccc2)cn(Cc2ccccc2)c2cc(N3CCOCC3)c(F)cc12	–	–	–	–	–
CCCn1nnnc1NC(=O)c1cc(Br)ccc1OC	–	30	–	–	–
CC1=CC(C)(C)NC(=S)N1c1ccc(C)c(C)c1	-31	–	60	–	–
CCOc1ccc(NS(=O)(=O)c2c(C)nc3sc(C)c(C)n3c2=O)cc1	–	–	–	–	–
O=C(CCCn1ccc2cc(S(=O)(=O)N3CCCC3)ccc21)NCc1ccc(Cl)cc1	–	–	–	–	–
Cc1cc(-c2ccc(C)c(S(=O)(=O)Nc3cccc(CN4CCCC4)c3)c2)on1	-61	–	–	–	–
Cc1ccc(S(=O)(=O)Nc2ccc3c(c2)nc(CN2CCCC2)n3C)cc1	–	–	49	–	–
CCC1=Nc2cc(C(=O)NCc3cccnc3)ccc2Sc2ccc(C)cc21	-76	–	–	–	–
